{"source": "PubChem BioAssay AID588493", "about": "(Sanford-Burnham Center for Chemical Genomics, 2011)", "note": "In all, about 360,000 compounds went through this assay and about 2,100 (0.58%) were called active.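 The calls were made as follows: active = inhibition at 20 µM, scaled to each plate's controls, above about 33% (limit read from the data); inactive = the rest.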 The list comes from a sample in which actives are over-represented; it also holds similar structures and randomly drawn compounds."}
{"biological_target": "26S proteasome non-ATPase regulatory subunit 14 (Homo sapiens) (UniProt O00487)", "sequence (O00487 whole entry, looked up)": "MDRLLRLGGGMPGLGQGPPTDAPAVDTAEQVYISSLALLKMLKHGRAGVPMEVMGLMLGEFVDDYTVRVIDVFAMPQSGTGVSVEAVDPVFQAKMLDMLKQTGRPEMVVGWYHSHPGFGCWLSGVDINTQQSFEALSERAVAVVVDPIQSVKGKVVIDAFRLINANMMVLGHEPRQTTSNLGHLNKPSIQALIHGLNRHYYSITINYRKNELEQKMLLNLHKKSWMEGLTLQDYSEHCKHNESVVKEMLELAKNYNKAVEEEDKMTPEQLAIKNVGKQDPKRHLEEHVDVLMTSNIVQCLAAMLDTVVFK", "assay": "Rpn11 (PSMD14) deubiquitinase inhibitors, primary screen, biochemical, fluorescence polarization, uHTS (AID 588493)", "settings": "human 26S proteasome, Ub4-pepOG fluorescence polarization; at 20 µM; hits give high values; 20S core pre-blocked with epoxomicin"}
{"smiles": "CONc1nc2nonc2nc1NOC", "inhibition": "2.2% (inactive)"}
{"smiles": "Cc1csc(=O)n1CCC(=O)OCC(=O)Nc1ccc(N2CCOCC2)cc1", "inhibition": "-1.7% (inactive)"}
{"smiles": "Cc1cccc(NS(=O)(=O)c2ccc([N+](=O)[O-])cc2)n1", "inhibition": "-2.6% (inactive)"}
{"smiles": "Cc1nc2nc(COc3ccccc3)[nH]n2c(=O)c1C", "inhibition": "3.7% (inactive)"}
{"smiles": "NC(=O)c1cc(S(=O)(=O)NCCCc2ccco2)cs1", "inhibition": "-4.1% (inactive)"}
{"smiles": "Cc1ccc(-c2nnc(-c3ccc(NC(=O)c4cccs4)cc3)o2)cc1", "inhibition": "149% (active)"}
{"smiles": "CCCCN(C(=O)c1ccc(C)o1)c1c(N)n(CCCC)c(=O)[nH]c1=O", "inhibition": "-3.8% (inactive)"}
{"smiles": "COc1ccc(CNc2c(CO)cnc3c2cnn3C)cc1", "inhibition": "-6.6% (inactive)"}
{"smiles": "COc1ccc(Cc2cc(-c3ccc(F)cc3)n[nH]c2=O)cc1", "inhibition": "-2% (inactive)"}
{"smiles": "Cc1c(N=Nc2ccc(N(C)C)cc2)c(=O)n(-c2ccccc2)n1C", "inhibition": "67.4% (active)"}
{"smiles": "COCCCN1C(=O)c2ccc(C(=O)OCC(=O)NCc3ccccc3OC)cc2C1=O", "inhibition": "3.9% (inactive)"}
{"smiles": "Cc1sc2nc(COC(=O)C(NC(=O)c3ccc(Cl)cc3Cl)C(C)C)[nH]c(=O)c2c1C", "note": "(stereo not given)", "inhibition": "56.9% (active)"}
{"smiles": "COc1cccc(Nc2nnc(SCC(=O)N3CC(=O)Nc4ccccc43)s2)c1", "inhibition": "0.5% (inactive)"}
{"smiles": "COC(=O)C1=C(C)NC2=C(C(=O)c3ccccc32)C1c1ccc(-c2ccc(C(=O)O)cc2)o1", "note": "(stereo not given)", "inhibition": "67.4% (active)"}
{"smiles": "CCCCCCSc1ccc([C@@H]2[C@H]3C(=O)N(CC)C(=O)[C@H]3[C@]3(C(=O)OC)CCCCN23)cc1", "inhibition": "40.3% (active)"}
{"smiles": "CCc1c(C)[nH]c(=S)c(C#N)c1C", "inhibition": "-1.9% (inactive)"}
{"smiles": "Cc1ccc(S(=O)(=O)N2C[C@H]3C(=O)C[C@@H](c4cccc5ccccc45)N(S(=O)(=O)c4ccc(C)cc4)[C@H]3C[C@H]2c2ccc(Cl)cc2)cc1", "inhibition": "-1.4% (inactive)"}
{"smiles": "O=C(CCS(=O)(=O)c1ccc(Br)cc1)NCCc1ccc(Cl)cc1", "inhibition": "-2.9% (inactive)"}
{"smiles": "Cc1ccc(Cl)cc1NC(=O)COC(=O)C1CCCCC1", "inhibition": "-8.8% (inactive)"}
{"smiles": "CCC(C)Sc1nc(C)nc2c1c(=O)n(C)c(=O)n2C", "note": "(stereo not given)", "inhibition": "2% (inactive)"}
{"smiles": "Cc1ccc(NC(=O)NNC(=O)c2sccc2-n2cccc2)cc1", "inhibition": "-1.9% (inactive)"}
{"smiles": "CN(C)C(=O)c1ccc(NC(=O)c2ccccc2-c2ccccc2)cc1", "inhibition": "7% (inactive)"}
{"smiles": "CN(Cc1ccccc1F)c1cc2c(c3c1ccn3C)C1CCC2O1", "note": "(stereo not given)", "inhibition": "7.9% (inactive)"}
{"smiles": "COC(=O)c1cccc(NS(C)(=O)=O)c1", "inhibition": "-3.1% (inactive)"}
{"smiles": "CC(C)(C)NC(=O)CSc1nnc(NC(=O)CCc2ccccc2)s1", "inhibition": "2.2% (inactive)"}
{"smiles": "CCOc1cc(/C=C2\\SC(N3CCCC(C)C3)=NC2=O)ccc1O", "note": "(stereo not given)", "inhibition": "62.1% (active)"}
{"smiles": "Cc1cc(C)c2c(=O)[nH]c(SCC(=O)Nc3ccc(Br)cc3)nc2n1", "inhibition": "2.1% (inactive)"}
{"smiles": "O=C(N/N=C\\c1cccc(Br)c1)c1ccccc1-n1cccc1", "inhibition": "23.2% (inactive)"}
{"smiles": "COc1cccc(/C=C(/CC(=O)Nc2ccc(N3CCOCC3)cc2)c2nc3ccccc3s2)c1", "inhibition": "41.7% (active)"}
{"smiles": "CCOc1ccc(N/C(N)=N/c2nc(C)c(C)c(=O)[nH]2)cc1", "inhibition": "-8.8% (inactive)"}
{"smiles": "CNC(=O)NCCN1CCCC1=O", "inhibition": "-0.3% (inactive)"}
{"smiles": "O=C(NCc1nnnn1-c1ccc(Cl)cc1)c1ccc([N+](=O)[O-])o1", "inhibition": "-0.3% (inactive)"}
{"smiles": "COc1ccc2[nH]c3c(C)c4cc[n+](C)cc4c(C)c3c2c1", "inhibition": "88.8% (active)"}
{"smiles": "CC(=O)N1c2ccccc2N(Cc2ccc([N+](=O)[O-])cc2)C(=O)C1(C)C", "inhibition": "-1.8% (inactive)"}
{"smiles": "COc1cccc(/C=N/NC(=O)c2[nH]nc3c2CCc2ccccc2-3)c1O", "inhibition": "52.1% (active)"}
{"smiles": "OC(c1ccc(Cl)cc1)c1ncc(-c2ccc(Cl)cc2)[nH]1", "note": "(stereo not given)", "inhibition": "-5.5% (inactive)"}
{"smiles": "CC(C)NC(=O)NC(=O)COC(=O)c1ccc(NC(=O)CC#N)cc1", "inhibition": "-1.1% (inactive)"}
{"smiles": "O=C(NCc1ccccc1)[C@H]1C[C@@H]1[C@H](NP(=O)(c1ccccc1)c1ccccc1)c1ccccc1", "inhibition": "9.5% (inactive)"}
{"smiles": "CCOC(=O)CN(C(=O)COc1nc(C)cc(C)c1C#N)c1ccc(Cl)cc1", "inhibition": "1.3% (inactive)"}
{"smiles": "CCOC(=O)NN1C(=O)c2ccccc2NC1c1ccccc1O", "note": "(stereo not given)", "inhibition": "-5.9% (inactive)"}
{"smiles": "O=[N+]([O-])c1cc(S(=O)(=O)Nc2cccc(Cl)c2)ccc1N=Nc1c(O)[nH]c2ccccc12", "inhibition": "-18% (inactive)"}
{"smiles": "COC(=O)Cc1csc(/N=C/c2c(O)n(-c3cccc(C(F)(F)F)c3)c(=O)c3ccccc23)n1", "inhibition": "33.4% (inactive)"}
{"smiles": "Cc1ccc(C(=O)N2CCCC2)c(F)c1F", "inhibition": "-4.7% (inactive)"}
{"smiles": "CC(C)(C)NC(=O)NC(=O)CN1CCC(Cc2ccccc2)CC1", "inhibition": "2.6% (inactive)"}
{"smiles": "O=C(NNC(=O)c1ccc(-c2ccccc2)cc1)Nc1ccccc1", "inhibition": "-0.3% (inactive)"}
{"smiles": "CN(C)CCOc1cccc(Br)c1", "inhibition": "-7.4% (inactive)"}
{"smiles": "O=C(N1CCOCC1)N1CCOCC1", "inhibition": "-1.2% (inactive)"}
{"smiles": "Cc1nc2ccc(NC(=O)C3CCCCC3)cc2s1", "inhibition": "-1.1% (inactive)"}
{"smiles": "O=C(COC(=O)COc1cccc(F)c1)NCC1CCCCC1", "inhibition": "-7.3% (inactive)"}
{"smiles": "CC(C)=C(NC(=O)c1ccco1)C(=O)NCCc1nc2ccccc2[nH]1", "inhibition": "-7.6% (inactive)"}
{"smiles": "COc1cccc(CN2C(=O)CCC2(C)C(=O)NC2CCCCCC2)c1", "note": "(stereo not given)", "inhibition": "3.5% (inactive)"}
{"smiles": "Cc1c(CCC(=O)N[C@@H](CC(C)C)C(=O)O)c(=O)oc2c(C)c3oc4c(c3cc12)CCCC4", "inhibition": "-8.5% (inactive)"}
{"smiles": "O=C(O)c1ccc(NN=CC2=C(N3CCOCC3)/C(=C/c3ccccc3)CC2)cc1", "inhibition": "51.4% (active)"}
{"smiles": "Cc1c(NC(=O)CSc2nnc(-c3cccnc3)n2N)c(=O)n(-c2ccccc2)n1C", "inhibition": "0% (inactive)"}
{"smiles": "Cc1ccccc1CSCC(=O)NC(=O)NC(C)(C)C", "inhibition": "4.3% (inactive)"}
{"smiles": "O=C(Nc1cc(Br)ccc1F)c1nc[nH]c1C(=O)NCc1ccccc1", "inhibition": "-6.2% (inactive)"}
{"smiles": "C=CCn1c(=S)[nH]c2scc(-c3ccco3)c2c1=O", "inhibition": "48.1% (active)"}
{"smiles": "COc1ccc2[nH]c(=O)c(CNc3ccc(C)c(C)c3)cc2c1", "inhibition": "-2.9% (inactive)"}
{"smiles": "Cc1cc(OCC(=O)NCC(O)c2ccccc2)c2c(C)c(C)c(=O)oc2c1", "note": "(stereo not given)", "inhibition": "-2.1% (inactive)"}
{"smiles": "Cc1cc(C)c2cc(CN(Cc3cccs3)Cc3nnnn3CC3CCCO3)c(=O)[nH]c2c1", "note": "(stereo not given)", "inhibition": "-19.3% (inactive)"}
